# Most compounds without a hit are left out; they make up all but 2.4% or so of the library.
# Cruzain noTriton: blocks cruzain activity in detergent-free assay | purified cruzain, Z-FR-AMC fluorescence, no detergent | Potency, µM, without a hit: max response, negative = inhibition, most hits filed as inhibitors | hit rate 2.3% among 200,000 | P25779;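 also: plate controls were enzyme without inhibitor for no effect and buffer without enzyme for full effect; nearly all actives have a fitted effect of over 40% in size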
# Target sequence (P25779 123-467 limits assumed): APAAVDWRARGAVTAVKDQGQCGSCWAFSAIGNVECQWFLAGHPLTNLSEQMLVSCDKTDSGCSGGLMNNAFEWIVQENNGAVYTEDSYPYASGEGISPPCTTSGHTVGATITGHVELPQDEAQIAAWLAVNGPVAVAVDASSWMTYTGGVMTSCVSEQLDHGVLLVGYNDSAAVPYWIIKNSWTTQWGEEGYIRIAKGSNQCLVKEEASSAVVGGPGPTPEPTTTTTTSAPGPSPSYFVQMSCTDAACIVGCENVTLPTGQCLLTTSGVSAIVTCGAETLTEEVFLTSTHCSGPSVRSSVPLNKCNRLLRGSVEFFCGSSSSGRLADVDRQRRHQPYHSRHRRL
#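 Detergent-free condition (0.00005% Triton X-100) in acetate buffer pH 5.5 with DTT. 1.5 nM enzyme and compound were pre-mixed 15 min, then 2 uM Z-FR-AMC substrate added; reaction progress from fluorescence change between first and third reads (60 s).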
# Cruzain inh Det: cruzain (T. cruzi) inhibition with detergent. P25779. purified cruzain, Z-FR-AMC fluorescence, 0.01% Triton. Potency, µM, for inactives: max response, negative = inhibition, hits mostly inhibitors. hit rate 0.43% among 200,000. AID 1478;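 also: plate controls were neutral wells for no effect and buffer without enzyme for full effect; nearly all actives have a fitted effect of over 40% in size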
#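 Detergent-containing arm of a paired screen for aggregation-based inhibition: 0.01% Triton X-100 present. Cruzain at 1.5 nM cleaved 2 uM Z-FR-AMC at pH 5.5 with 5 mM DTT; AMC fluorescence gain over 60 s measured activity.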
# Papain counter: papain (Carica papaya) inhibition counter-screen; purified papain, Z-FR-AMC fluorescence cleavage; Potency, µM, without a hit: max response, negative = inhibition, usual class: inhibitors; shares compounds with Cruzain inh Det; hit rate 41% among 410;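 also: 0% = no-compound wells and -100% = no-enzyme wells; nearly all actives have a fitted effect of over 35% in size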
# Target sequence (P00784 whole entry, looked up): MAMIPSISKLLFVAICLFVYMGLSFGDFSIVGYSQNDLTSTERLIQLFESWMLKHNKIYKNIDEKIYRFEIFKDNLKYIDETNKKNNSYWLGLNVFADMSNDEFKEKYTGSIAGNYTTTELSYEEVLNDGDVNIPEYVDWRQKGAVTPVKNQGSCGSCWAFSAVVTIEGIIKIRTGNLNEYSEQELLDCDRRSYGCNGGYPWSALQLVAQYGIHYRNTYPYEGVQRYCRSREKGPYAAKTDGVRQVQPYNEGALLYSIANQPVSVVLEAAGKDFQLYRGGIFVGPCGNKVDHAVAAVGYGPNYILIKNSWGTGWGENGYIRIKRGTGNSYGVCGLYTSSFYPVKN
# The depositor's hits bear a star; ? = inconclusive; . = not tested or not shown. Calls follow the shape of the dose curve; as a rule, active = well fitted curve in the direction sought with a large enough effect; inconclusive = small, poorly fitted or top-dose-only effect, or another doubt; inactive = no such curve, though single readings can be large; an effect the other way counts as inactive or inconclusive. Potency is read from the fitted curve at half-maximal effect.
SMILES,Cruzain noTriton,Cruzain inh Det,Papain counter
CCCS(=O)(=O)N1CCCC(C(=O)NCCCOC)C1 (stereo not given),-10.1%,1.4%,.
Cc1ccc2nc3c(cc(C#N)c(=O)n3-c3nnc(SCc4ccccc4Cl)s3)c(=O)n2c1,16.7%,0.3%,.
Cc1c(C(=O)N(C)c2cccc(C(F)(F)F)c2)sc2nc3n(c(=O)c12)CCCCC3,?,-12.1%,.
CCOc1cc(C(=O)O)cc(Cl)c1OCC#N,1.9%,4.1%,.
Cc1c(CNC(C)CCc2ccccc2)c(C(=O)O)c(C)n1Cc1ccc(F)cc1 (stereo not given),18.6%,-1.5%,.
CCCN1CCN(c2ncnc3sc(C(=O)Nc4ccc(OC(F)(F)F)cc4)c(C)c23)CC1,29.4%,-9.4%,.
CCOc1ccc2oc(=O)cc(CN3CCN(c4cc(C)ccc4C)CC3)c2c1,0.5%,-0.5%,.
Cc1ccc(NC(=O)Cn2c(=O)c(C(F)(F)F)nc3ccccc32)cc1C,-2.6%,2.2%,.
COc1ccc(OCCCn2c(CCNC(=O)C3CCCCC3)nc3ccccc32)cc1,.,.,-8.8%
COc1ccc(N=Cc2nc(-c3ccccc3)oc2OC(=O)c2ccccc2)cc1,15.8µM*,10µM*,-24.2%
O=C(Nc1ccccc1)c1ccc(-n2nncc2-c2ccccc2)cc1,.,.,1.5%
COc1cccc(/C=C/c2onc(C)c2S(=O)(=O)N2CCC(C(=O)N3CCCCC3)CC2)c1,?,-6.4%,.
COc1ccc(OC)c(NC(=O)c2oc(=O)c3ccccc3c2-c2ccccc2)c1,-9.6%,0.9%,.
CCOC(=O)c1cccc(NC(=O)C2CCCN(S(=O)(=O)c3ccc4c(c3)oc(=O)n4C)C2)c1 (stereo not given),23.1%,-5.1%,.
CCC(=O)Nc1ccc2c(c1)C(=O)c1ccccc1C2=O,7.1%,-7.0%,.
COc1ccc(C2CC(=O)c3cc(-c4nc(-c5cccc([N+](=O)[O-])c5)cs4)c(=O)n(-c4ccccc4)c3C2)cc1 (stereo not given),-4.5%,-0.4%,.
Cc1ccc(C(=O)N/C(=C\c2cccc([N+](=O)[O-])c2)C(=O)OCN2C(=O)c3ccccc3C2=O)cc1,15.8µM*,0.891µM*,-4.1%
COC(=O)[C@@]1(Cc2ccc(OC)cc2)[C@H]2c3cc(C(=O)N4CCCC4)n(Cc4nc5ccccc5[nH]4)c3C[C@H]2CN1C(=O)c1ccccc1,?,-4.0%,.
Fc1ccc2nc(Nc3nc4cc5c(cc4s3)OCO5)sc2c1,?,-2.4%,.
Cc1ccc(CN2C(=O)C3(SCC(=O)N3c3ccc(C)c(C)c3)c3ccccc32)cc1 (stereo not given),?,-9.3%,.
N#Cc1nc(Nc2ccc3ccccc3c2)nc(NC2CCCC2)n1,.,.,2µM*
CCCn1cnc2c(SCC(=O)O)nc(N)nc21,12.8%,4.4%,.
COc1ccccc1CN1COc2ccc3c(C)cc(=O)oc3c2C1,?,-8.2%,.
CN(C)c1ncc2ncc(=O)n(C[C@H]3CCCO3)c2n1,-7.9%,-10.3%,.
COc1cc(/C=c2\sc3nc(-c4ccncc4)nn3c2=O)ccc1OC(C)=O,?,-0.9%,.
SMILES,Cruzain noTriton,Cruzain inh Det,Papain counter
COc1nc(C#N)nc(N2CCCCC2)n1,.,.,2.24µM*
N#Cc1nc(N2CCCC2)nc(N(c2ccccc2)c2ccccc2)n1,.,.,2µM*
CCCc1nnc(NC(=O)Cc2coc3cc(C)cc(C)c23)s1,-5.4%,-2.2%,.
CC(=O)c1nnn(-c2nc(C#N)nc(N3CCOCC3)n2)c1C,.,.,-6.8%
CC(=O)N(C[C@@H](O)CO)c1c(I)c(C(=O)NC[C@@H](O)CO)c(I)c(C(=O)NC[C@@H](O)CO)c1I,-0.4%,1.0%,.
N#Cc1nc(Nc2cc(Cl)cc(Cl)c2)nc(NC2CCCC2)n1,.,.,1.41µM*
COc1cccc(-c2nc(NCc3ccccc3OC)c3ccccc3n2)c1,23.4%,-0.9%,.
Cc1ccc2c(c1)-c1c(ssc1=S)C(C)(C)N2C(=O)CSC1=NCCS1,?,-2.6%,.
CCC(C)NC(=O)c1ccc2c(c1)nc1n2CCCCC1 (stereo not given),-13.3%,2.7%,.
CCOC(=O)C1CCN(C(=O)Nc2ccc3c(c2)nc(C)n3C)CC1,-2.7%,3.5%,.
COc1ccc(NC(=O)c2cccc3c(=O)c4c([nH]c23)CCCC4)cc1,14.3%,-3.0%,.
O=C(NCCCc1nc2ccccc2n1Cc1cccc(Cl)c1)C1CCCCC1,1.7%,-10.4%,.
O=c1c2ccccc2sc2nc(C3CCCCC3)n(Cc3ccco3)c(=O)c12,-22.3%,15.8µM*,-14.0%
O=C(CNC(=O)C1CCCCC1)OCC(=O)c1ccc(F)cc1,.,.,15.8µM*
NC(=S)N/N=C/c1ccc(-c2ccc(Cl)c(Cl)c2)o1,0.631µM*,0.631µM*,6.31µM*
CCCCN(C)CCCNC(=O)CN1C(=O)COc2ccc(S(=O)(=O)N3CCC(C)CC3)cc21,-5.5%,0.8%,.
COc1ccc(-c2nn3c(-c4cc(-c5ccccc5)n[nH]4)nnc3s2)cc1,.,.,-13.3%
NC(=S)N/N=C\c1ccc(-c2cccc(Cl)c2Cl)o1,0.631µM*,0.631µM*,2.82µM*
N[C@@H](CO)C(=O)NNCc1ccc(O)c(O)c1O,-7.5%,-0.2%,.
CC1CCN(c2oc(-c3cccc4ccccc34)nc2C#N)CC1,?,31.6µM*,39.8µM*
CCCOC(=O)c1cccc(NC(=O)c2c(-c3ccccc3Cl)noc2C)c1,2.1%,-6.0%,.
O=P(O)(O)O[C@@H]1[C@H](O)[C@H](O)[C@@H](OP(=O)(O)O)[C@H](OP(=O)(O)O)[C@H]1O,-6.3%,1.4%,.
CC(=O)c1ccc(N2C(=O)N(CC(=O)c3ccc(C)cc3)c3ccccc3S2(=O)=O)cc1,?,-0.3%,.
COc1cccc(NC(=O)CCC(=O)N2Cc3ccccc3Oc3ncccc32)c1,-0.4%,-2.0%,.
Cc1ccc(NC(=O)CN2C(=O)c3ccccc3Sc3ncccc32)c(C)c1,?,-3.8%,.
SMILES,Cruzain noTriton,Cruzain inh Det,Papain counter
Cc1ccc(Cl)cc1N1CCN(C(=O)c2c(C)oc3ncnc(N4CCOCC4)c23)CC1,?,-2.5%,.
CCCOc1ccc(-c2nn(-c3ccccc3)cc2/C=C2\SC(N)=NC2=O)cc1,?,0.2%,.
O=C(Nc1cccc(C(F)(F)F)c1)c1cc2ccc3cccnc3c2[nH]1,-14.0%,-0.2%,.
Clc1ccc(/C=C/c2nc3ccccc3[nH]2)c(Cl)c1,?,-7.5%,.
COc1cc2c(cc1NC(=O)COc1ccc(Br)cc1)oc1ccccc12,8.4%,-2.5%,.
Cc1ccc(CNC(=O)c2ccc3c(c2)nc(C)n3-c2cccc(F)c2)cc1,16.9%,-2.2%,.
COc1ccc(Nc2nc(C#N)nc(NC3CCCC3)n2)cc1,.,.,0.562µM*
O=c1ccnc(SCc2ccc(Cl)cc2)[nH]1,6.3%,2.3%,.
Cc1ccc(-n2nc3c(c2NC(=O)C(C)(C)C)CSC3)c(C)c1,6.4%,0.1%,.
CCOc1ccc(CNC(=O)CCS(=O)(=O)c2cc3c4c(c2)CCN4C(=O)CC3)cc1,-2.5%,3.1%,.
Cc1nc(N2CCOCC2)c2nc(-c3ccccc3)n(C(C)CN(C)C)c2n1 (stereo not given),-7.2%,0.3%,.
CC1CCCCN1C(=O)c1ccc2c(c1)N(Cc1ccc(F)cc1)C(=O)c1ccccc1S2(=O)=O (stereo not given),?,-0.9%,.
CCN(Cc1ccccc1)S(=O)(=O)c1cc(C(=O)Nc2cc(Cl)cc(Cl)c2)ccc1F,?,1.8%,.
Cc1ccc(CNC(=O)Cc2csc3ccccc23)cc1,-3.6%,-4.9%,.
CCc1ccccc1NC(=O)C1CCN(C(=O)N2CC(C)Oc3ccc(Cl)cc32)CC1 (stereo not given),-22.2%,-5.3%,.
Cc1ccn2c(CCc3nnc4cc(C)ccn34)nnc2c1,5.1%,3.0%,.
O=C1C2=C(Nc3ccccc3SC2c2c(F)cccc2Cl)c2ccccc21 (stereo not given),-14.0%,-4.5%,.
Cc1cccc(OCCn2c(CCNC(=O)C3CCCCC3)nc3ccccc32)c1,.,.,-1.2%
Cc1ccccc1-n1c(C)cc(/C=C2/C(=N)N3C(c4ccccc4)=CSC3=NC2=O)c1C,3.16µM*,-0.7%,13.3%
COc1ccccc1OCCn1c(CCNC(=O)C2CCCCC2)nc2ccccc21,.,.,1.9%

# From PubChem BioAssay
